# Data from PubChem BioAssay AID602393 (Broad Institute, 2012).
# Screen size: about 350,000 compounds; about 7,000 (2%) were called active. What follows is part of a selection rich in actives, with near analogues and random picks from the rest. Values without a mark were called inactive. Rule as the data show it: active = activation above about 40%; inconclusive = no clear call, values can overlap the other calls; inactive = below that.
# Assay: Bmi1 luciferase reporter increase in mESCs, primary screen, esBAF inhibitor project, mouse ES cells, Bmi1 luciferase knock-in, single point (AID 602393);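 also: 0% = median of the plate's neutral control wells and 100% = double that signal; a rise in the Bmi1 reporter signal indicates esBAF inhibition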
# Conditions: 24 h, at 12.5 µM, active compounds read high, 100% = twice the neutral-well signal
row,Compound,reporter increase
1,COC(=O)CCc1sc(Nc2ccc(Br)cc2)nc1-c1ccc(OC)cc1,3.71%
2,C[C@@H]1CN([C@@H](C)CO)C(=O)Cc2cc(NC(=O)CCCCCC(=O)Nc3ccccc3N)ccc2O[C@H]1CN(C)Cc1ccc(Cl)c(Cl)c1,-6.35%
3,CCOC(=O)CSc1nnc(CNc2ccc(F)cc2)o1,4.3%
4,Cc1ccc(NC(=O)C2CC(=O)N(c3ccc4c(c3)OCCO4)C2)cc1S(=O)(=O)N1CCCCCC1 (stereo not drawn),1.1%
5,COc1cc2ccccc2cc1C(=O)Nc1ccncc1,60% (active)
6,CN(C)CC(=O)Nc1ccc2c(c1)[C@@H]1C[C@H](CC(=O)NCC3CC3)O[C@@H](CO)[C@@H]1O2,5.49%
7,COc1ccc(-c2cc3ncccc3cn2)cc1,10.9%
8,O=C(c1ccccc1)N1CC[C@H]2[C@H](CO)Nc3ccc(-c4ccc(F)cc4)cc3[C@H]21,-5.91%
9,COc1ccc(OC)c(NC(=O)Cc2cccs2)c1,0.423%
10,CC(=O)N1CCN(CC(=O)Nc2ccc(C)c(F)c2)CC1,-6.19%
11,Cc1ccccc1C(=O)Nc1ccccc1NC(=O)c1ccccc1C,-2.73%
12,O=C(C[C@H]1CC[C@H]2[C@@H](COC[C@@H](O)CN2S(=O)(=O)c2cccc(Cl)c2)O1)NC1CCCC1,0.9%
13,CCC(CC)c1nnc(NC(=O)C2CCN(C(=O)c3ccco3)CC2)s1,3.96%
14,Cc1cccc(NC(=S)NC(=O)c2ccc(Br)o2)c1,52.3% (active)
15,S=C(Nc1ccccc1)Nc1ccc2ccccc2c1,78.2% (active)
16,Cc1ccc(OCc2cc(C(=O)N(C)CCc3ccccc3)no2)cc1C,71.6% (active)
17,C[C@H]1CN([C@@H](C)CO)C(=O)c2cc(N(C)C)ccc2O[C@@H]1CN(C)C(=O)Nc1ccc2c(c1)OCO2,0.253%
18,CN1CCN(C(=O)C[C@H]2C[C@H]3c4cc(NC(=O)Nc5ccccc5F)ccc4O[C@H]3[C@H](CO)O2)CC1,2.41%
19,CC(=O)NC(c1ccccc1)c1nc(-c2cccc(C(C)C)c2)cs1 (stereo not drawn),-2.45%
20,Cc1ccc(-n2ncc3c(Nc4cccc(C(=O)O)c4)ncnc32)cc1,57.1% (active)
21,O=[N+]([O-])c1ccc2c(c1)Nc1nc3ccccc3nc1N2,47.3% (active)
22,O=C(Cc1ccccn1)N[C@H]1CC[C@H](CCNS(=O)(=O)c2cccc(F)c2)O[C@@H]1CO,0.895%
23,CCOC(=O)N1CCN(S(=O)(=O)c2ccc(OC)cc2)CC1,-4.19%
24,O=C(C[C@@H]1CC[C@@H]2[C@H](COC[C@H](O)CN2C(=O)Cc2ccccc2)O1)NC1CCC1,-8.39%
25,O=C1c2ccccc2C(=O)N1CCCCCCN1C(=O)c2ccccc2C1=O,5.74%
26,CCCC#Cc1ccc([C@H]2[C@@H](CO)N3CCCCN(S(=O)(=O)Cc4ccccc4)C[C@H]23)cc1,-7.51%

row,Compound,reporter increase
1,CCc1c(C)sc(NC(=O)c2ccc(Br)o2)c1C(=O)OC,0.318%
2,CCCNC(=O)[C@H]1[C@H](CO)[C@H]2Cn3c(ccc(C4=CCCC4)c3=O)[C@H]2N1C(=O)CC1CC1,-1.14%
3,Cc1ccnc(NC(=O)c2ccc(Cl)c([N+](=O)[O-])c2)c1,30.4%
4,CO[C@@H]1CN(C)C(=O)c2cc(NC(=O)C3CC3)ccc2OC[C@@H](C)N(C(=O)c2ccccc2F)C[C@@H]1C,-20.7%
5,CSc1ccc(CNC(=O)c2ccc(NC(=O)C3=CSCCO3)cc2)cc1,15.9%
6,Cc1ccc(SCC(=O)c2cc(C)c(OC(=S)N(C)C)c(C)c2)cc1,45.8% (active)
7,C[C@@H](O)C#Cc1ccc2c(c1)O[C@@H](CN(C)C)[C@@H](C)CN([C@@H](C)CO)S2(=O)=O,-2.61%
8,COc1ccc(C(O)c2nc(-c3ccc4c(c3)OCO4)cs2)cc1 (stereo not drawn),11.6%
9,Cc1ccc(C2=Nc3c(ccc4ccccc34)C(c3ccncc3)=NN2)cc1,10%
10,C[C@@H](O)C#Cc1ccc([C@H]2[C@H](CO)N3CCCCN(C(=O)c4ccc5c(c4)OCO5)C[C@@H]23)cc1,-3.75%
11,Cc1cc(/C=C2/SC(=O)N(CC(=O)OC(C)C)C2=O)c(C)n1C,83.5% (active)
12,O=C(COC(=O)Cc1ccc(Cl)cc1Cl)NCc1ccco1,-12.6%
13,COc1ccccc1CNC(=O)C[C@@H]1CC[C@H]2[C@@H](COc3ccc(NS(=O)(=O)c4ccc(C)cc4)cc3C(=O)N2C)O1,1.61%
14,COc1cc2ccccc2cc1C(=O)Nc1ccc(S(=O)(=O)Nc2cc(C)on2)cc1,5.76%
15,COc1ccc(Nc2ccc3ccccc3c2)cc1,119% (active)
16,Cc1cccc(N2C(=O)SC(N(CC(=O)O)c3cccc(C)c3)C2=O)c1 (stereo not drawn),51.9% (active)
17,O=C(C[C@@H]1C[C@@H]2c3cc(NS(=O)(=O)c4ccc(F)cc4)ccc3O[C@@H]2[C@@H](CO)O1)NCc1ccncc1,-5.57%
18,CCc1cccc(C)c1NC(=O)COC(=O)CC1CCCC1,2.51%
19,COc1cccc(NC(=O)C(=O)c2cn(CC(=O)N3CCOCC3)c3ccccc23)c1,20.7%
20,O=C(NCCCn1ccnc1)c1cc(Br)c(Br)s1,-10.5%
21,CCCC(=O)Nc1ccc2c(c1)OC[C@@H](C)N(Cc1ccccc1F)C[C@@H](C)[C@H](OC)CN(C)C2=O,-2.03%
22,Cc1cc(/C=C2/SC(=O)N(CC(=O)N3CCCC3)C2=O)c(C)n1C,0.583%
23,CCN1[C@@H]2Cn3c(ccc(C4=CCCCC4)c3=O)[C@H]1[C@@H](C(=O)N1CCCCC1)[C@@H]2CO,-1.1%
24,CC(=O)N[C@@H]1C=C[C@H](CC(=O)NCC2CCCCC2)O[C@H]1CO,4.99%
25,C[C@@H]1CCCCO[C@H](CN(C)Cc2ccc(C(F)(F)F)cc2)[C@H](C)CN([C@@H](C)CO)C(=O)c2cc(N(C)C)ccc2O1,0.085%
26,CC(C)(c1ccccc1)c1ccc(OCCN2CCCC2)cc1,-18.8%

row,Compound,reporter increase
1,Cc1ccc(S(=O)(=O)/N=C(\N)c2ccc(F)cc2)cc1,13.3%
2,Cn1cnc(S(=O)(=O)N2C[C@@H](O)COC[C@H]3O[C@H](CC(=O)N4CCN(c5ccccc5)CC4)CC[C@@H]32)c1,0.849%
3,Cc1c(C(=O)NCC2CCCO2)sc2nc(-c3ccccc3)cn12 (stereo not drawn),63.8% (active)
4,Nc1cc(N)nc(SCc2cccc(F)c2)n1,65% (active)
5,COc1ccc2nc(NC(=O)c3ccc(Br)s3)sc2c1,71.6% (active)
6,COc1cc(NC(=O)CN(C)S(=O)(=O)c2ccc3nc(C)sc3c2)cc(OC)c1,-1.66%
7,COc1ccc2oc(N)c(C=O)c(=O)c2c1,-2.61%
8,COC(=O)c1ccc(OC(=O)c2cnccn2)cc1,2.58%
9,COc1ccc(-c2nnc(SCC(=O)c3cccs3)o2)c(OC)c1,78.8% (active)
10,S=C1NC(c2ccccc2)=NCN1c1ccc(Br)cc1,30.7%
11,Cc1noc(C)c1NC(=O)N(C)C[C@@H]1Oc2ccc(NS(=O)(=O)c3ccc(Cl)cc3)cc2C(=O)N([C@@H](C)CO)C[C@H]1C,-6.44%
12,COCc1cn(CC[C@H]2CC[C@H](NC(=O)c3ccncc3)[C@H](CO)O2)nn1,-3.19%
13,CNC[C@H]1Oc2cc(C#CC(C)(C)O)ccc2S(=O)(=O)N([C@@H](C)CO)C[C@@H]1C,-0.555%
14,O=C(CN1C(=O)COc2ccc(Cl)cc21)Nc1ccc(N2CCOCC2)cc1,-1.03%
15,O=c1cc(CCl)nc2scc(-c3ccccc3)n12,-3.84%
16,CCCN(C)C[C@H]1Oc2ncc(C#CC3CCCCC3)cc2C(=O)N([C@H](C)CO)C[C@@H]1C,-4.47%
17,CN1c2ccc(C#Cc3cccnc3)cc2[C@@H]2[C@@H](CCN2S(=O)(=O)c2ccccc2)[C@H]1CO,11.3%
18,C[C@H]1CN([C@@H](C)CO)C(=O)c2cccc(NC(=O)Nc3ccccc3)c2O[C@H]1CN(C)Cc1ccc(C(F)(F)F)cc1,-0.852%
19,CC(Oc1cccc(NC(=O)c2cccs2)c1)C(=O)c1ccccc1 (stereo not drawn),5.41%
20,CCC(=O)NC(=Nc1nc2ccccc2s1)NC(=O)CC,65.4% (active)
21,Cc1ccc(/C=N/NC(=O)c2sccc2OCc2ccc(F)cc2)cc1,53.7% (active)
22,CCC(=O)Nc1ccc2c(c1)C(=O)N(C)C[C@@H](OC)[C@@H](C)CN(Cc1ccccc1OC)[C@H](C)CO2,-3.34%
23,C[C@H](CO)N1C[C@H](C)[C@@H](CN(C)S(=O)(=O)c2ccc(F)cc2)Oc2ccc(NC(=O)CCCCCC(=O)Nc3ccccc3N)cc2CC1=O,1.27%
24,C=CCn1nc(C(=O)OCC)cc1-c1sc(NC(=O)c2ccccc2)nc1C,4.24%
25,Oc1[nH]c2ccc(Br)cc2c1N=Nc1nn[nH]n1,6.07%
26,CCC(=O)Nc1ccc2c(c1)C(=O)N(C)C[C@H](OC)[C@H](C)CN(C(=O)C1CCC1)[C@@H](C)CO2,-5.69%
